The campaign covered roughly 59,000 compounds. About 6,500 (11%) were called active. Another 15% or so got no clear call; they are omitted. The sample holds actives, similar compounds and a random draw of the others, so the mix is not that of the screen. Cut-off read from the data, not from the text of the source: active = max dye-equivalent concentration above about 10 nM; inconclusive = mostly about 1.1 nM to 9.6 nM; inactive = weaker than that.
Assay: qHTS Assay for Spectroscopic Profiling in A350 Spectral Region
Details: Compound autofluorescence, 340/450 nm, Alexa 350 dye-equivalents; stronger effect = higher value

SMILES | max dye-equivalent concentration
COc1ccc(OCC(=O)N2CCN(C(=O)COc3ccccc3)CC2)cc1 | inactive
CC(C(=O)Nc1ccccc1-c1ccccc1)N1CCOCC1 (stereo not given) | inactive
C=CCn1c(SCC(=O)Nc2nc3ccccc3s2)nnc1-c1ccccc1O | inactive
C[C@@H](N)[C@@H](C)Cc1ccccc1 | inactive
Cc1ccc(S(=O)(=O)N2CCC(C(=O)N[C@@H](C)C(=O)NCc3ccccc3)CC2)cc1 | inactive
CN1CCN(c2ncc3nc(-c4ccc(Cl)cc4)c(=O)n(-c4ccccc4)c3n2)CC1 | 53 nM (active)
COC(=O)c1ccc(NC(=O)CSc2nnc(-c3ccncc3)n2C)cc1 | inactive
COc1cccc(-c2nnc(N(C)C(=O)c3ccno3)s2)c1 | 32 nM (active)
O=C(CN1C2CCC1CC(NC(=O)C1CC1)C2)NCc1ccccc1 (stereo not given) | inactive
Cc1ccsc1C(=O)OCC(=O)c1cc(C)n(CC2CCCO2)c1C (stereo not given) | inactive
Nc1cc(=O)nc(SCc2ccccc2)n1Cc1ccco1 | inactive
COc1ccc(-c2nnc(SCC(=O)c3cccs3)o2)c(OC)c1 | inactive
O=C(Nc1cnccn1)c1cccnc1 | inactive
COc1ccc(Cc2nnc(NC(=O)Cc3cccs3)s2)cc1 | inactive
CN(C)/C=C/c1c(C#N)c(=O)ncn1Cc1ccccc1 | inactive
O=C(NCCCCO)C(F)(F)C(F)(F)C(F)(F)C(=O)NCCCCO | inactive
CN(C)c1ccc(CNC23CN4CN(CN(C4)C2)C3)cc1 | inactive
COc1ccccc1NC(=O)C1=C(C)NC2=C(C(=O)CCC2)C1c1ccc(C)o1 (stereo not given) | 16 nM (active)
COc1ccc(CNc2ncncc2-c2ccccc2OC)c(OC)c1 | inactive
Cc1ccc(C(C(=O)NC2CCCC2)N(Cc2ccco2)C(=O)CCC(=O)Nc2ccccn2)cc1 (stereo not given) | inactive
CCOC(=O)c1cc2n(c1N)-c1ccccc1C2=O | inactive
CC(C)(C)c1nc(NCC2CCCO2)c2nnn(Cc3ccccc3)c2n1 (stereo not given) | inactive
Cc1cc(C)nc(N(C#N)CC(=O)Nc2ccccc2)n1 | inactive
CCCCn1c(=S)[nH]c2ncccc2c1=O | inactive
CC(=O)/C(C)=N\O | inactive
S=c1c2[nH]cnc2ncn1CCSc1ncnc2nc[nH]c12 | inactive
O=C(Nc1cccc2c1CCCC2)C1CCN(C(=O)NC2CCCCC2)CC1 | inactive

SMILES | max dye-equivalent concentration
Cc1nc2nc[nH]n2c(=O)c1NC(=O)c1cccc(OCC(C)C)c1 | inactive
CC(=O)N1CCC(C(=O)Nc2nc(-c3ccccc3)ns2)CC1 | 1700 nM (active)
CCOc1cc(CO)ccc1OCC(=O)N1CCCCC1 | inactive
O=C1C2(c3ccccc3)CN(CCCO)CC1(c1ccccc1)CN(CCCO)C2 | inactive
O=C(NCc1cccs1)C1CCN(S(=O)(=O)c2ccc3c(c2)OCCO3)CC1 | inactive
CCOc1ccc(-c2nnn(CC(=O)N3CCN(c4ccc(OC)cc4)CC3)n2)cc1OCC | inactive
COC(=O)c1ccc(NC(=O)C(C)N2C(=O)c3ccccc3C2=O)cc1 (stereo not given) | inactive
CC(=O)c1ccc(-n2nnnc2SCC(=O)N2CCN(C(=O)c3ccco3)CC2)cc1 | inactive
Cc1cc(C)n(-c2ccc(Cl)c(C(=O)O)n2)n1 | inactive
O=C(O)[C@H](CCc1ccccn1)c1ccccc1 | inactive
COCCOC(=O)C1=C(C)Nc2nc(C)nn2C1c1ccccc1 (stereo not given) | inactive
O=C(CSc1nc2ccccc2[nH]1)c1cccs1 | inactive
Cc1ccc(NC(=O)CCN2CCc3ccccc3C2)cc1 | inactive
CCCOC(=O)Cc1c(O)c2ccccc2[nH]c1=O | inactive
Cn1c(=O)c2c(nc(OCc3cccnc3)n2Cc2ccccc2)n(C)c1=O | inactive
COC(=O)c1ccc(C2CC(=O)Nc3cc(OC)c(OC)cc32)cc1 (stereo not given) | inactive
O=C(CSC1=Nc2ccccc2C2=NC(c3ccccc3)C(=O)N12)NCC1CCCO1 (stereo not given) | 590 nM (active)
COc1ccc(/C(O)=C2/C(=O)C(=O)N(CCCN(C)C)C2c2ccccc2)cc1OC (stereo not given) | inactive
CCc1ccc(NC(=O)CSc2nc3ccccc3c(=O)n2CCN2CCOCC2)cc1 | inactive
CCOc1ccc(N=NS(=O)(=O)O)cc1 | inactive
C(=C\c1ccccc1)/CSc1nnc(-c2cccnc2)n1Cc1ccco1 | inactive
O=C1c2cccnc2C(Nc2ccc(S(=O)(=O)N3CCCCCC3)cc2)N1Cc1ccccc1 (stereo not given) | inactive
Cc1cccc(N)c1SC1CCCCC1O (stereo not given) | inactive
CCCn1c(=O)c2[nH]c(-c3ccc(OCC(=O)NCCN)cc3)nc2n(CCC)c1=O | inactive
CC1CCCCN1S(=O)(=O)c1ccc(C(=O)Nc2nnc(-c3cccs3)o2)cc1 (stereo not given) | inactive
Nc1ncc(-c2cc3ccccc3oc2=O)s1 | inactive
CCOC(=O)N1CCN(CC(=O)n2c(C)c(C)c3ccccc32)CC1 | inactive

SMILES | max dye-equivalent concentration
CCC(=O)NC(=Nc1nc2ccccc2s1)NC(=O)CC | 190 nM (active)
COc1cc(OC)cc(C(=O)Nc2ccc(-c3nc4ccccc4o3)c(O)c2)c1 | 310 nM (active)
Cc1nnc(SCC(=O)N2CCc3ccccc32)n1-c1ccccc1 | inactive
CC(=O)N=c1ncn(CC(COC(C)=O)OC(C)=O)c2nc[nH]c12 (stereo not given) | inactive
CCS(=O)(=O)n1nc(-c2ccccc2)nc1SCc1ccccc1 | inactive
COc1ccc(C2CC(c3ccc(C)cc3)Nc3nc(N)nn32)cc1 (stereo not given) | 2800 nM (active)
COc1ccc2c(c1)CCc1c(C(=O)N3CCc4ccccc4C3)noc1-2 | inactive
Cc1ccc(NC(=O)CN2CCC3(O)CCCCC3C2c2ccc3c(c2)OCO3)c(C)c1 (stereo not given) | inactive
Cc1cccn2c(=O)c3cc(C(=O)N4COCC4(C)C)n(C)c3nc12 | 900 nM (active)
O=S1(=O)CCN2C(=N1)SC1=C2CCN(Cc2ccccc2)C1 | inactive
O=C1c2ccccc2C(=O)C1c1ccccc1 | inactive
CSc1ccc(-c2c(C#N)c(N)nc3c2c(C)nn3-c2ccccc2)cc1 | 360 nM (active)
Cc1cc(C)cc(N(C(C)C(=O)Nc2c(C)n(C)n(-c3ccccc3)c2=O)S(C)(=O)=O)c1 (stereo not given) | inactive
O=C(O)Cc1ccc(NC(=O)c2cccs2)cc1 | inactive
Cn1cccc1C(=O)N1CCC[C@@]2(CCN(Cc3nccs3)C2)C1 | inactive
O=C(COC(=O)C12CC3CC(CC(C3)C1)C2)NCc1ccco1 | 16 nM (active)
c1cnc(NC2C3CC4CC(C3)CC2C4)nc1 (stereo not given) | inactive
CC(=O)N1CCC2(CCCN(c3ncccn3)C2)CC1 | inactive
CCN(CC)CCN1C(=O)C(=O)/C(=C(/O)c2ccc(OC)c(OC)c2)C1c1ccccn1 (stereo not given) | 42 nM (active)
COC(=O)Nc1nc2ccc(Sc3ccccc3)cc2[nH]1 | 16 nM (active)
Cn1c(=O)cc(SCC(=O)N2CCCC2)c2cc(Cl)ccc21 | 12 nM (active)
CCOc1cc(NC(=O)c2ccco2)c(OCC)cc1NC(=O)COc1ccccc1 | 78 nM (active)
CN(C)CCSS(=O)(=O)O | inactive
C[C@H](CCC(=O)NCC(=O)O)[C@H]1CC[C@H]2[C@H]3[C@@H](C[C@@H](O)[C@]12C)[C@]1(C)CC[C@H](O)C[C@@H]1C[C@@H]3O | inactive
O=C(CN(c1ccc2c(c1)OCCO2)S(=O)(=O)c1ccccc1)Nc1ccc2c(c1)OCO2 | inactive
C=C(C)c1cccc(C(C)(C)NC(=O)N2CCN(c3ncccn3)CC2)c1 | inactive
CCOC(=O)c1c(C(C#N)C#N)cc(C)nc1C | inactive

SMILES | max dye-equivalent concentration
CCNC(=O)c1c(O)c2cccc3c2n(c1=O)CC3 | 22 nM (active)
CC1CCCCC1NC(=O)CCS(=O)(=O)c1cccc2nonc12 (stereo not given) | inactive
CCOC(=O)CN(C(=O)CN1CCOCC1)c1ccc(Br)cc1 | inactive
COc1cccc(Nc2ncc3ncc(=O)n(C4CC4)c3n2)c1 | inactive
C=CCNc1nnc(SCC(=O)N2CCCCC2)c2ccccc12 | 15 nM (active)
COC(=O)c1ccccc1NC(=O)C1CCN(S(=O)(=O)c2cc(OC)ccc2OC)CC1 | inactive
c1ccc(-n2nnnc2N2CCOCC2)cc1 | inactive
O=C(CN1C(=O)CCS(=O)(=O)c2ccccc21)NCc1ccc(F)cc1 | inactive
COc1ccccc1NC(=O)CSc1nc2sc(C)c(C)c2c(=O)n1Cc1ccco1 | inactive
O=C(Cn1c(=S)nc2ccccn21)N1CCc2ccccc2C1 | inactive
Cc1ccc(S(=O)(=O)N2CCC(C(=O)OCC(=O)N3CC(=O)Nc4ccccc43)CC2)cc1 | inactive
Cc1cc(Cl)ccc1N1C(=O)CC(SCCC(=O)O)C1=O (stereo not given) | inactive
COc1cccc(-c2nc(S(=O)(=O)c3ccccc3)c(N3CCOCC3)o2)c1 | inactive
CS(=O)(=O)N1CCC2(CC1)CN(c1ccncc1)C2 | inactive
COC(=O)c1cnn2c(C(F)(F)F)cc(-c3ccco3)nc12 | 870 nM (active)
C=CCn1c(CC(=O)Nc2cccc(OC)c2)nnc1SCC(=O)NC1CCCCC1 | inactive
CC(C)OCCCNC(=O)CNC(=O)c1cccs1 | inactive
S=c1[nH]nc(SCc2ccccc2Cl)c2[nH]cnc12 | inactive
Cc1ccc(C)c(NC(=O)C2CC(=O)N(C(C)C)C2)c1 (stereo not given) | inactive
COc1ccccc1Nc1nc(N)nc(CN(C)C2CCCCC2)n1 | inactive
Nc1ccc(-c2nnc(-c3ccc(-c4ccccc4)cc3)o2)cc1 | 300 nM (active)
O=C(CC1NCCNC1=O)Nc1ccc(Oc2ccccc2)cc1 (stereo not given) | inactive
CC1CN(C2CCN(C(=O)COc3ccccc3)CC2)CC(C)O1 (stereo not given) | inactive
O=C(CSc1nnc(-c2ccncc2)n1C1CCCCC1)Nc1ccccc1 | inactive
